# Source: PubChem BioAssay AID624256 (NMMLSC, 2012)
# Hit rate of the full screen: of about 360,000 compounds, about 3,700 (1%) were called active. About 2% were inconclusive and are not listed.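 How the source made its calls: active means normalized GFP-positive differentiation at or above the plate's own cutoff, the solvent-only control mean plus 3 SD; inconclusive means no clear call, values can overlap the other calls; inactive means the rest.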 The sample as a whole holds a higher share of actives than the screen did.
# Test: induction of myeloid progenitor differentiation, primary screen, cell-based, flow cytometry, MLPCN library (AID 624256);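 on GFP+ MAC1+ double positive: cells exposed to compound for four days before flow analysis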;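 on normalized GFP-positive differentiation: cells exposed to compound for four days before flow analysis; 0% = DMSO wells and 100% = fulvestrant positive control at 5 µM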
# Conditions: ER-HoxA9 myeloid progenitors, lysozyme-GFP differentiation, at 10 µM; GFP+ MAC1+ double positive: measured here: differentiation confirmed by MAC1 staining, stronger effect = higher value; normalized GFP-positive differentiation: stronger effect = higher value
Compound,GFP+ MAC1+ double positive [%],outcome,normalized GFP-positive differentiation
COC(=O)[C@]12CCCCC=C1N(Cc1ccccc1)C(=O)[C@H](CC(=O)NCc1ccc(C)o1)C2,1.2,inactive,
O=C(NCc1ccccc1Cl)C(=O)NCC1CCCN1S(=O)(=O)c1cccs1 (stereo not drawn),0.7,inactive,
CCCOC(=O)Cc1c(O)c2ccccc2[nH]c1=O,0.6,inactive,
O=C(c1ccc(Oc2ccc(Cl)cc2)c([N+](=O)[O-])c1)N1CCCC1,0.9,inactive,
C[C@H](NC(=O)[C@@H]1CCCN1C(=O)[C@@H]1CCCN1C(=O)c1ccccc1)c1ccccc1,0.7,inactive,
Cc1cc(O)ccc1-c1cc(C(=O)NCc2cc(C(F)(F)F)cc(C(F)(F)F)c2)[nH]n1,0.4,inactive,
C=C1C(=O)[C@]23C[C@H]1CCC2[C@@]1(C)C(C[C@@H]3O)[C@](C)(C(=O)O)CC[C@@H]1O (stereo partly drawn),3.8,,13.1% (active)
CCCCN(CC)CCNC(=O)c1[nH]c(C)c(C(C)=O)c1C,2.2,,13.8% (active)
CN1CCN(CCC(=O)N/N=C/C=C2\N(C)c3ccccc3C2(C)C)CC1,2.2,,224% (active)
O=C(Nc1ccc2c(c1)OCCO2)C1c2ccccc2OCC(=O)N1Cc1ccccn1 (stereo not drawn),1.3,inactive,
C=CCC[C@H](CCCCC)OC(=O)/C=C/[C@H](O)[C@@H](O)C[C@@H](O)CC=C,1.1,inactive,
Cc1ccc(C(NC(=O)C2CCN(CCOc3ccc(Cl)cc3Cl)CC2)c2ccccn2)cc1 (stereo not drawn),1.4,inactive,
O=C(C[C@H]1CC[C@@H](NC(=O)c2ccncc2)[C@@H](CO)O1)NCC1CC1,0.9,inactive,
O=C(O)Cc1ccc(NCc2ccccc2Cl)cc1,0.6,inactive,
CC(=O)C[C@@H]1OC[C@H](CO)N1S(=O)(=O)c1ccc(C)cc1,2.1,inactive,
CCN(CC)S(=O)(=O)c1ccc(N2CCCC2)c(NC(=O)c2ccc([N+](=O)[O-])o2)c1,5.1,,56% (active)
CCC(C(=O)OC)n1cnc2scc(-c3ccc(C)cc3)c2c1=O (stereo not drawn),0.9,inactive,
CCN(Cc1cc2cc(C)ccc2[nH]c1=O)S(=O)(=O)c1ccccc1,0.4,inactive,
O=C1Nc2ccccc2-n2nnnc2C1N1CCN(c2cccc(C(F)(F)F)n2)CC1 (stereo not drawn),1.4,inactive,
Cc1cccn2c(=O)c(/C=C3\SC(=S)N(CC(C)C)C3=O)c(NCCCOC(C)C)nc12,6,,235% (active)
C=CCn1c(SCc2cccc(F)c2)nc2cc(C(=O)N3CCC(C(N)=O)CC3)ccc2c1=O,0.5,inactive,
COc1ccc(-c2cc(NC=O)c3ncc(-c4ccccc4)n3c2)cc1OC,3.3,inactive,
O=S1(=O)CCN2C(=N1)SC1=C2CCN(Cc2ccccc2)C1,0.5,inactive,
O=C(Cc1ccc(-c2ccccc2)cc1)NC(c1ccccc1)c1ccccc1,0.3,inactive,
CN(C)CCNC(=O)c1cccc(-c2cnc3c(NC=O)cc(-c4cccc(C(F)(F)F)c4)cn23)c1,2.2,inactive,
Cc1scc(C(=O)NNC(=S)NCc2ccccc2)c1C,0.2,inactive,
Cc1c(C(=O)NCC2CC2)sc(=O)n1Cc1cccc(F)c1,4.3,inactive,

Compound,GFP+ MAC1+ double positive [%],outcome,normalized GFP-positive differentiation
Cc1ccc(S(=O)(=O)N2CC3C(=O)C[C@@H](c4ccccc4Cl)N(S(=O)(=O)c4ccc(C)cc4)C3CC2c2ccccc2)cc1 (stereo partly drawn),1.9,inactive,
O=C(c1cc(-c2ccco2)nc2ccccc12)N(Cc1nnc(-c2ccc(Cl)cc2)o1)C1CC1,1.9,,11.9% (active)
COc1ccc(S(=O)(=O)N2CCOCC2)cc1NC(=O)COc1ccccc1,0.8,inactive,
COC(=O)[C@@]1(Sc2ccc(C)cc2)CC(=O)N(c2cccc(SC)c2)[C@@H]1c1ccccc1,0.4,inactive,
Cc1ccc(S(=O)(=O)NCCSC(C)(C)C)cc1,5.2,,17.8% (active)
Cc1ccc(S(=O)(=O)c2nc(NCCCn3ccnc3)sc2Cl)cc1,0.5,inactive,
COc1ccc(CN(Cc2ccc(OC)cc2)C(=O)c2cccs2)cc1,0.3,inactive,
COC(=O)[C@]12CCCCC=C1N(Cc1ccco1)C(=O)[C@H](CC(=O)NCCCCc1ccccc1)C2,0.4,inactive,
Cc1ccc(-n2c(SCC(=O)Nc3ncc(Cl)cc3Cl)nc3ccccc32)cc1,11.5,,162% (active)
COc1ccc(OC)c(CN2C(=O)CCC2(C)c2nnnn2Cc2ccccc2)c1 (stereo not drawn),0.7,inactive,
COc1ccc(NC(=O)Nc2ccc3c(c2)C(=O)N([C@H](C)CO)C[C@H](C)[C@@H](CN(C)C(=O)Nc2ccc4c(c2)OCO4)O3)cc1,2.5,inactive,
Cc1nn(C)cc1N1C(=O)c2cccc3c(N)ccc(c23)C1=O,4.9,,289% (active)
OC(c1ccccc1)(c1ccccc1)C1CCN(CCCOc2ccccc2)CC1,0.9,inactive,
c1ccc2c(c1)CSc1sccc1C2=C1CCNCC1,4.3,,87.9% (active)
O=C(NCc1ccc(F)cc1)c1cc(C2CCCCN2C(=O)C2CCCCC2)on1 (stereo not drawn),1.3,inactive,
NC(c1csc(NC(=O)Nc2cccc(C(F)(F)F)c2)n1)C1CCCCC1 (stereo not drawn),1.4,inactive,
CCc1noc(C)c1C(=O)N1CCCC(N2CCN(c3ccc(F)cc3)CC2)C1 (stereo not drawn),5.3,,46.7% (active)
CSCCC(C(=O)NC(C)(C)C)n1c(-c2ccccc2)nc2ccccc21 (stereo not drawn),4,inactive,
Cc1ccc(-c2cnc(C(O)c3cccc(C)c3C)[nH]2)cc1 (stereo not drawn),0.9,inactive,
COC(=O)Cc1c(-c2[nH]c3ccccc3c2CC(=O)OC)[nH]c2ccccc12,17.1,,207% (active)
COC(=O)Cc1ccc(OC2(C)CCN(Cc3ccc4c(c3)OCCO4)C2)cc1 (stereo not drawn),2.5,inactive,
CC1CCCC(NC(=O)c2cc(S(=O)(=O)N3CCCCC3)ccc2Cl)C1C (stereo not drawn),1.2,inactive,
CCc1ccc([C@@H]2CC(=O)[C@@H]3CN(S(=O)(=O)c4ccc(C)cc4)[C@H](c4ccc(Cl)cc4)C[C@@H]3N2S(=O)(=O)c2ccc(C)cc2)cc1,1.2,inactive,
O=S1(=O)CC(N2CCC(Cc3ccccc3)CC2)CN1Cc1ccccc1 (stereo not drawn),1.3,inactive,
CN(Cc1ccccc1F)c1cc2c(c3c1ccn3C)C1CCC2O1 (stereo not drawn),2.1,inactive,
COC(=O)C[C@H]1C=C[C@@H](NS(=O)(=O)c2ccc(C)cc2)[C@@H](CO)O1,2.1,inactive,
COc1ccc(CCN=C2SCC(=O)N2Cc2ccccc2)cc1OC,0.1,inactive,

Compound,GFP+ MAC1+ double positive [%],outcome,normalized GFP-positive differentiation
Cc1nc2c(OCc3ccc(Cl)cc3Cl)cccn2c1N(C)CC1CC1,0.6,inactive,
Cc1nc2c(OCC(=O)C(C)(C)C)cccn2c1N(C)Cc1cccs1,2.1,inactive,
Cc1cc(C)c(S(=O)(=O)NN=C2c3ccccc3[C@H]3Cc4csc[n+]4[C@@H]23)c(C)c1,1.3,inactive,
CCOC(=O)[C@]12CCCC=C1N(CCC1=CCCCC1)C(=O)[C@H](CC(=O)NCCCCc1ccccc1)C2,2.2,inactive,
CCOc1ccc(/C=C(/C#N)c2nnc(N3CCOCC3)n2-c2ccccc2)cc1OC,0.8,inactive,
COC(=O)[C@]12CCCCC=C1N(Cc1ccc3c(c1)OCO3)C(=O)[C@H](CC(=O)N1CCOCC1)C2,1.1,inactive,
c1nc(COc2nsnc2N2CCOCC2)cs1,7.1,,13.2% (active)
CCc1nc2ccc(C(=O)NCc3ccc(OC)cc3)cn2c1N(CC)Cc1cccc(Br)c1,1.1,inactive,
CCOC(=O)N1CCN(C(=O)C[C@@H]2C[C@@]3(C(=O)OC)CCCCC=C3N(CCC3=CCCCC3)C2=O)CC1,1.2,inactive,
O=C(Cc1ccc(Cl)cc1)c1ccccc1,0.7,inactive,
COc1cc(N2CCCC2)c(OC)cc1/C=C(/C#N)c1cccc(Br)c1,15,,258% (active)
COC(=O)C[C@@H]1C=C[C@@H](NC(=O)c2ccc3c(c2)OCO3)[C@@H](CO)O1,3.1,inactive,
CCCN(CCC)c1nc2c(C)cccn2c(=O)c1/C=C1/SC(=S)N(Cc2ccco2)C1=O,9.4,,389% (active)
CC(C)C[C@H]1CNC(=O)C(=O)N1C[C@H]1CCCN1C[C@H](Cc1ccc(O)cc1)N1C[C@H](CC(C)C)N(CC2CCCCCC2)C(=O)C1=O,1.3,inactive,
Cc1ccc(CN2CC(N3CCC(Cc4ccccc4)CC3)CS2(=O)=O)cc1 (stereo not drawn),1.6,inactive,
COc1ccc(S(=O)(=O)NC(=O)C2(C)CCN2C(=O)COc2ccc(Cl)cc2)cc1 (stereo not drawn),0.8,inactive,
N#C/C(=C/c1ccc(N2CCOCC2)o1)C(=O)N1CCOCC1,0.4,inactive,
CCN1CCCC1CNC(=O)c1cc2c(=O)n(C)c3ccccc3c2n1C (stereo not drawn),0.5,inactive,
CCOc1ccc2[nH]c(=S)sc2c1,0,inactive,
CCOC(=O)c1cc2cc(OC)ccc2n1C1CCN(C)CC1,0.3,inactive,
CC(C)n1c(CN2CCN(Cc3ccccc3)CC2)nc2ccccc21,0.1,inactive,
CCc1nc2c(OCc3ccccc3)cccn2c1N(C)C(=O)c1ccco1,1.6,inactive,
Cc1cc(C)n(C(=O)c2ccc(C)c(S(=O)(=O)N3CCOCC3)c2)n1,3.4,,11% (active)
CCCNC(=O)c1cc2c(c(-c3cccc(-c4ccc(C#N)cc4)c3)n1)[C@@H](CCO)N(C(=O)CC)C2,0.7,inactive,
COc1ccccc1N(CC(=O)Nc1ccccc1C(=O)N1CCCC1)S(C)(=O)=O,0.3,inactive,
